# PubChem BioAssay (NCI)
# This is part of a sample that, as a whole, favours compounds with a hit. Of some 83,000 tested, about 20% had one in any assay.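 Plates (96-well) were seeded with cells, treated with compound at one concentration, and incubated for 48 hours before percent growth was determined.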 Values without a mark were called inactive. Activity calls are given as the source filed them. How the source made its calls: active means growth percent below 10; inactive means the rest.
# What was measured:
# Experiment in all cases: NCI-60 one-dose screen, 48 h (100 = growth as untreated, 0 = no growth, -100 = all killed)
# [1] = tested on: NCI-H23 lung; details: 10 µM unless noted
# [2] = tested on: NCI-H226 lung; details: 10 µM unless noted
# [3] = tested on: NCI-H322M lung; details: 10 µM unless noted
# [4] = tested on: HOP-62 NSCLC; details: 10 µM unless noted
# [5] = tested on: NCI-H460 lung; details: 10 µM unless noted
# [6] = tested on: HOP-92 NSCLC; details: 10 µM unless noted
# [7] = tested on: NCI-H522 lung; details: 10 µM unless noted
# [8] = tested on: A549/ATCC NSCLC; details: 10 µM unless noted
# [9] = tested on: 786-0 renal; details: 10 µM unless noted
# [10] = tested on: COLO 205 colon; details: 10 µM unless noted
# [11] = tested on: DU-145 prostate; details: 10 µM unless noted
# [12] = tested on: K-562 leukemia; details: 10 µM unless noted
# [13] = tested on: MALME-3M melanoma; details: 10 µM unless noted
# [14] = tested on: MDA-MB-231 breast; details: 10 µM unless noted
# [15] = tested on: RXF 393 renal; details: 10 µM unless noted
# [16] = tested on: SF-268 CNS; details: 10 µM unless noted
# [17] = tested on: SF-295 CNS; details: 10 µM unless noted
# [18] = tested on: SF-539 CNS; details: 10 µM unless noted
# [19] = tested on: UACC-257 melanoma; details: 10 µM
# [20] = tested on: M14 melanoma; details: 10 µM unless noted
Compound,growth [1],growth [2],growth [3],growth [4],growth [5],growth [6],growth [7],growth [8],growth [9],growth [10],growth [11],growth [12],growth [13],growth [14],growth [15],growth [16],growth [17],growth [18],growth [19],growth [20]
Oc1ccc(CSc2nnc(-c3cnccn3)n2-c2ccccc2)c2cccnc12,26.9%,30%,31.2%,22.1%,10.4%,-3.39% (active),2.33% (active),29.5%,35.1%,103%,35.6%,19.6%,42.9%,32.1%,33.7%,22.4%,7.13% (active),22.7%,17.4%,16.8%
CCOC(=O)/C=c1\sc2n(c1=O)C1C(NN=2)N(CC)C(=O)N1CC (stereo not drawn),79.6%,81.2%,78.9%,71.6%,37.8%,75.3%,33.3%,62.1%,63%,51.3%,75.3%,24.1%,49.1%,66.8%,70.2%,81.1%,46%,54.4%,71.5%,44.7%
CCOC(=O)c1c(NCC(=O)Nc2ccc(Br)cc2)sc2c1CCCC2,26.3%,40.7%,85.6%,69.2%,68.9%,67.7%,-48.8% (active),73.2%,21.2%,33.3%,66.7%,10.8%,21.7%,36.5%,-50.1% (active),58.4%,39.1%,12%,76.2%,46.3%
CC(C)c1nn(-c2ccccc2)c(N2CCCCC2)c1/C=N/NC(N)=S,90.9%,88.2%,82.3%,101%,96.5%,64.6%,86.1%,79.2%,101%,97%,95.3%,82.9%,104%,107%,75.5%,88%,77.6%,88.7%,106%,113%
COc1ccc(C2C(C#N)=C(N)Oc3c2sc2ccc(C)cc32)cc1 (stereo not drawn),43.7%,34.9%,71.8%,30.1%,15.2%,72.1%,-34.3% (active),45.6%,42%,36.8%,36.3%,18.2%,50%,42.2%,-7.62% (active),44.7%,9.1% (active),21%,57.1%,20.9%
CCN1C/C(=N\S(=O)(=O)c2ccccc2)N(CC)C1=S,94.1%,101%,101%,105%,108%,139%,94.3%,98.5%,96.6%,107%,117%,98.8%,100%,104%,117%,104%,103%,102%,97.6%,99%
CCN1C(=O)N(CC)C2SC(N/N=C/c3ccccc3F)=NC21 (stereo not drawn),31.6%,45.1%,53.3%,30.9%,4.97% (active),8.68% (active),-35.6% (active),27.3%,30.6%,-47.6% (active),16.6%,9.76% (active),71.1%,24.1%,46.4%,45.4%,11.6%,-16.7% (active),61%,17.2%
CCCC(=O)NC(c1cccnc1)c1ccc2c(C)ccnc2c1O (stereo not drawn),37.8%,17.2%,27.2%,23.4%,6.08% (active),47.2%,0.954% (active),16%,26%,9.55% (active),30.1%,21.4%,21.2%,32.9%,20.4%,21.9%,17.8%,14.6%,5.9% (active),9.45% (active)
O=C1[C@@H]2Cc3c([nH]c4ccccc34)[C@H](c3c(Cl)cccc3Cl)N2C(=O)CN1C1CCN(Cc2ccccc2)CC1,41.7%,74.9%,77.7%,81.3%,9.15% (active),42.8%,63.5%,12.7%,-26.6% (active),75%,31.6%,-8.4% (active),44.9%,55.4%,55.9%,52.5%,-79.4% (active),70.3%,46.4%,23.3%
N#C/C(=C\c1ccc(N2CCCCC2)cc1)C(=O)Nc1sc2c(c1C#N)CCC2,93.8%,88.1%,99.4%,94.7%,74.8%,89.4%,92.7%,90.6%,101%,118%,101%,90.7%,100%,96.4%,83.5%,90.3%,95.8%,89.6%,91.7%,102%
COc1c([C@@H](CC(C)C)OC(C)=O)ccc2c1C(=O)OCc1cc(C)cc(O)c1O2,23.7%,43.5%,54.3%,24.5%,8.61% (active),3.04% (active),20.2%,13.6%,80.5%,9.55% (active),26.7%,16.9%,19%,35.7%,64.1%,33%,31.8%,55.6%,,44.3%
Cc1cc(O)c(=O)cc2c1C[C@H]1CC(C)(C)/C=C/C[C@]3(C)Oc4cc(=O)c(O)cc(C)c4C[C@H]3C[C@H](O)[C@@]1(C)O2,-10.9% (active),14.7%,16%,-12.4% (active),0.132% (active),-16.1% (active),-26.9% (active),-0.223% (active),-24.3% (active),-10.3% (active),16.1%,-42.7% (active),-8.22% (active),17.4%,5.24% (active),16.6%,4.92% (active),7.55% (active),,-25.9% (active)
NS(=O)(=O)Oc1ccc2nc(Nc3ccc(F)c(F)c3)ccc2c1,96.3%,90.5%,92.9%,99.4%,98.1%,115%,91.4%,79.6%,89.6%,93.8%,92.9%,67.6%,102%,94.3%,96.7%,88.1%,82.8%,89.9%,104%,87.9%
CC(C)(C)n1nnnc1C(Nc1nccs1)c1cc2cccc3ccc4cccc1c4c32 (stereo not drawn),100%,-13% (active),95.5%,84.9%,99.8%,103%,100%,108%,107%,104%,107%,102%,97%,99.3%,92.1%,100%,93.1%,92.9%,100%,106%
NNC(=O)c1sc2nc(-c3cnccn3)cc(-c3cccs3)c2c1N,98.6%,89.7%,74.4%,91.6%,103%,101%,101%,102%,108%,102%,104%,95.5%,95.6%,79%,102%,93.5%,104%,94.9%,115%,105%
